{"source": "ChEMBL document CHEMBL3988442", "about": "“University of Dundee, Small-Polar-MMV Screening Library” (2021)", "note": "About 13,000 (27%) of roughly 48,000 compounds showed an effect of 50% or more. This is one part of the list.", "data": [{"tested_on": "Wolbachia pipientis", "test": "Anti-Wolbachia Cell-Based Screen", "format": "functional", "parameters": "scale not given: in the data most compounds retested in dose-response had high values", "conditions": "5 µM", "units": {"Percent Effect": "%"}, "values": [{"smiles": "O=C(O)C(F)(F)F.O=S(=O)(C1CC1)N1CCC2(CCN(Cc3nccs3)CC2)CC1", "Percent Effect": -4.722}, {"smiles": "Cc1nn(C)c(Cl)c1S(=O)(=O)N(CC(N)=O)CC(C)C", "Percent Effect": -2.815}, {"smiles": "COCCN(C(=O)c1cnccn1)c1nc2c(s1)CCc1c-2cnn1C", "Percent Effect": 99.99}, {"smiles": "CN1C(=O)CC[C@@H]2[C@H]1CCN2S(=O)(=O)c1cccs1", "Percent Effect": -22.4}, {"smiles": "N#Cc1ccsc1NC(=O)CN1CCn2c(nnc2C2CC2)C1", "Percent Effect": 118.5}, {"smiles": "Cc1ccc(N2CC[C@H]3[C@@H]2CCC(=O)N3CCN2CCOCC2)nn1.O=C(O)C(F)(F)F", "Percent Effect": -26.64}, {"smiles": "CN(C)c1cccc(C(=O)N2CCn3c(nnc3-c3ccccc3)C2)c1", "Percent Effect": 0.7654}, {"smiles": "CC(C)(C)CCN1CCN(c2snc(Cl)c2C#N)CC1", "Percent Effect": -4.564}, {"smiles": "CC(C)NC(=O)N1CCCC2(CC(C(=O)Nc3ccccc3)=NO2)C1", "note": "(stereo not drawn)", "Percent Effect": 111.3}, {"smiles": "CCn1nnc2c1CCN(C(=O)c1ccc3c(c1)OCO3)C2COC", "note": "(stereo not drawn)", "Percent Effect": -29.17}, {"smiles": "O=C(Cn1cc(C(=O)O)ccc1=O)Nc1ccc(F)cc1Cl", "Percent Effect": -4.302}, {"smiles": "Cc1ccc(N2CCCc3sc(C(=O)NCc4cccnc4)nc32)nn1", "Percent Effect": 10.28}, {"smiles": "CCc1ccc2nc(NCCCN(CCO)CCO)cc(C)c2c1", "Percent Effect": 14.19}, {"smiles": "Cc1cnc(C)c(N2CCCC(CC3CC3)(C(=O)O)C2)n1", "note": "(stereo not drawn)", "Percent Effect": 0.08182}, {"smiles": "Cn1ncc2c(N3CCCC(C)(O)C3)nc(C(C)(C)C)nc21", "note": "(stereo not drawn)", "Percent Effect": -0.5703}, {"smiles": "c1ccc(OCc2ccncc2)c(CNC2CCc3ncnn3C2)c1", "note": "(stereo not drawn)", "Percent Effect": -0.3287}, {"smiles": "Cc1c(C(=O)N2CCC(c3nc(C)n4ccsc34)CC2)cnn1C", "Percent Effect": 112.4}, {"smiles": "COc1cc(C(=O)N2CCC(O)(CN3CCOCC3)C(C)(C)C2)ccn1", "note": "(stereo not drawn)", "Percent Effect": 1.548}, {"smiles": "CCN(CCNC(=O)c1ccccc1Br)C1CC1", "Percent Effect": -1.027}, {"smiles": "CCC(C)N(C)S(=O)(=O)c1ccc(CCNC(C)=O)s1", "note": "(stereo not drawn)", "Percent Effect": 12.12}, {"smiles": "Cc1cnn(C2CN(Cc3nc(-c4ccccc4C)no3)C2)c1", "Percent Effect": 81.63}, {"smiles": "c1csc(-c2noc(CN3CCc4c(ncn4C4CC4)C3)n2)c1", "Percent Effect": -1.185}, {"smiles": "CC(C)C(=O)NCc1ccnc(Oc2ccc(F)cc2)c1", "Percent Effect": -7.223}, {"smiles": "COCc1cc(C[C@@H]2CC[C@H](O)[C@@H](CN(C)C)O2)no1", "Percent Effect": 7.016}, {"smiles": "Cl.Cl.O[C@@H]1C[C@@](CNCc2cccc(Cl)c2)(COc2cccnc2)C[C@@H]1O", "Percent Effect": -8.733}, {"smiles": "CCOCC1CN(Cc2cccnc2OC)Cc2cnn(C)c21.O=C(O)C(F)(F)F.O=C(O)C(F)(F)F.O=C(O)C(F)(F)F", "note": "(stereo not drawn)", "Percent Effect": 2.379}, {"smiles": "Cc1cnn(C(C)C2CC2)c1NC(=O)c1ccncc1", "note": "(stereo not drawn)", "Percent Effect": -0.2997}, {"smiles": "O=C(NCCCSC1CCCCC1)C1NCCc2[nH]cnc21", "note": "(stereo not drawn)", "Percent Effect": -0.8236}, {"smiles": "O=S(=O)(CCN1CCOC(Cn2cncn2)C1)c1ccccc1", "note": "(stereo not drawn)", "Percent Effect": -0.6358}, {"smiles": "O=C(CCn1cncn1)NC1CCS(=O)(=O)C1", "note": "(stereo not drawn)", "Percent Effect": 5.446}, {"smiles": "COC(=O)C(C)(C)NC(=O)C1CC(=O)N(CC2CC2)C1", "note": "(stereo not drawn)", "Percent Effect": 110.1}, {"smiles": "c1ccc(-c2nc(CNC3CCc4ncnn4C3)no2)cc1", "note": "(stereo not drawn)", "Percent Effect": 109.8}, {"smiles": "CC(=O)Nc1nc(CN2CCOC(Cn3cccn3)C2)cs1", "note": "(stereo not drawn)", "Percent Effect": 107.9}, {"smiles": "Cn1ncc2c(=O)[nH]c(CN3CCCC3CCc3ccccc3)nc21", "note": "(stereo not drawn)", "Percent Effect": 94.92}, {"smiles": "c1cnn(C2CN(c3nc(-c4ccncc4)nc4c3CCC4)C2)c1", "Percent Effect": -0.2642}, {"smiles": "CN(C)c1ncc(-c2ccc(F)cc2)c(C2CNCCO2)n1.Cl", "note": "(stereo not drawn)", "Percent Effect": 112.1}, {"smiles": "Cc1cc(C(=O)N2C[C@@H]3[C@@H](CN(C)CCc4ccccn4)[C@@H]3C2)c(C)o1", "Percent Effect": -1.529}, {"smiles": "CCc1noc(-c2cccc(OCC(=O)NC(C)C)c2)n1", "Percent Effect": 95.64}, {"smiles": "CN1C[C@H]2CN(Cc3cccc(OC(F)(F)F)c3)CCN2C1=O", "Percent Effect": -0.9762}, {"smiles": "Cn1ccnc1CN1CCc2ncnc(N3CCCC3)c2CC1.O=C(O)C(F)(F)F", "Percent Effect": 15.66}, {"smiles": "Cc1noc(C)c1CSc1nc(=O)ccn1C(C)C", "Percent Effect": -1.27}, {"smiles": "CSC(C)C(=O)N(C)C1CCN(c2ccc(Cl)cc2)CC1", "note": "(stereo not drawn)", "Percent Effect": -5.322}, {"smiles": "COc1ccc(Cn2c(=O)n(C)c(=O)c3sccc32)cc1", "Percent Effect": 5.606}, {"smiles": "CSCCC(=O)N1CCCC1c1ccsc1", "note": "(stereo not drawn)", "Percent Effect": -16.09}, {"smiles": "Cc1cncc(C2CCCN(C(=O)c3cn(C)nc3C)C2)n1", "note": "(stereo not drawn)", "Percent Effect": 117.2}, {"smiles": "CCN(Cc1nccn1C)C(=O)c1ccc(NCC(C)C)nc1", "Percent Effect": -32.37}, {"smiles": "Cc1cc2n(n1)CC(CNCc1ccnc(-n3ccnc3C)c1)CN2", "note": "(stereo not drawn)", "Percent Effect": -4.434}, {"smiles": "CSc1ccsc1C(=O)NCCNC(=O)C1CC1", "Percent Effect": -5.162}, {"smiles": "Cc1cc(C)c(OCC(=O)NS(=O)(=O)c2c(C)noc2C)c(C)c1", "Percent Effect": 0.8796}, {"smiles": "NS(=O)(=O)CCNC(=O)c1nnn(-c2ccc(F)cc2)c1C1CC1", "Percent Effect": 1.057}, {"smiles": "Cn1ccc(C(=O)N2CCN(c3ncccn3)CC2)cc1=O", "Percent Effect": -7.771}, {"smiles": "CCN(CCn1cccn1)Cc1nc(-c2ccoc2)oc1C", "Percent Effect": -32.03}, {"smiles": "CCOc1ccccc1CNC(=O)NCC(c1cnn(C)c1)N(C)C", "note": "(stereo not drawn)", "Percent Effect": -20.46}, {"smiles": "Cc1ncccc1Oc1nccnc1C1CCCN(C(C)C)C1", "note": "(stereo not drawn)", "Percent Effect": 134.2}, {"smiles": "Cc1ccc(-c2nc(CCNC(=O)NC3CCN(C)CC3)co2)cc1", "Percent Effect": -5.87}, {"smiles": "Cc1nc(CCNC(=O)C2CC(=O)N(C(C)(C)C)C2)sc1C", "note": "(stereo not drawn)", "Percent Effect": 2.949}, {"smiles": "OCCOc1ccccc1CN1CCCC(O)(CO)C1", "note": "(stereo not drawn)", "Percent Effect": 16.2}, {"smiles": "c1cncc(CN2CCC(c3csc4nccn34)CC2)c1", "Percent Effect": 140.6}, {"smiles": "COc1ccc(-c2noc(Cn3cc4c(n3)CCC4)n2)c(OC)c1OC", "Percent Effect": 2}, {"smiles": "CC(C)c1ncc2c(n1)CN(Cc1cccc3c1OCCO3)CC2", "Percent Effect": 21.53}, {"smiles": "O=C(Nc1cnccn1)[C@H]1COC[C@H]2CN(C3CCCC3)C[C@H]21.O=C(O)C(F)(F)F", "Percent Effect": 12.06}, {"smiles": "CS(=O)(=O)N1CCc2[nH]cnc2C12CCN(C(=O)c1cccnc1)CC2", "Percent Effect": -96.76}, {"smiles": "CC(C)C[C@@H]1N[C@H](C(=O)NCC2CC2)Cc2c[nH]c3cccc1c23", "Percent Effect": 1.644}, {"smiles": "Cc1cc(C(O)CCNC(=O)COc2ccccc2C)c(C)o1", "note": "(stereo not drawn)", "Percent Effect": 9.318}, {"smiles": "O=C(O)C(F)(F)F.O=C(O)C(F)(F)F.O=C(O)CN1CCCC2(CCN2Cc2cccc(F)c2)C1", "note": "(stereo not drawn)", "Percent Effect": 109.4}, {"smiles": "CN1CCN(C(=O)CCc2cccnc2)c2ccc(F)cc21", "Percent Effect": -6.701}, {"smiles": "CC(=O)c1cccc(OCC(=O)NS(=O)(=O)c2ccc(C)s2)c1", "Percent Effect": 0.05865}, {"smiles": "CC(C)C(NC(=O)c1ccccc1F)C(=O)Nc1cnn(C)c1", "note": "(stereo not drawn)", "Percent Effect": 10.34}, {"smiles": "Cc1ccc(-c2c(-c3ccccc3)ncn2CCCN2CCOCC2)o1", "Percent Effect": -10.17}, {"smiles": "CCc1ccc2c(c1)C(CCNC(=O)c1sccc1C)C(=O)N2", "note": "(stereo not drawn)", "Percent Effect": -0.3397}, {"smiles": "CN1CCC(NC(=O)c2cc(F)cc(Cl)c2O)C1=O", "note": "(stereo not drawn)", "Percent Effect": 115.3}, {"smiles": "CCc1cc(N2C[C@H](C3CC3)[C@@H](N)C2)nc(N2CCOCC2)n1", "Percent Effect": -5.197}, {"smiles": "O=C(O)C(F)(F)F.O=S(=O)(C1CC1)N1Cc2[nH]nc(COCC3CC3)c2C1", "Percent Effect": -8.849}, {"smiles": "Cc1csc(CNC(=O)N(C)Cc2ccc([S+](C)[O-])cc2)n1", "note": "(stereo not drawn)", "Percent Effect": -10.57}, {"smiles": "CNc1ncc(CN(C)Cc2cc3n(n2)CCNC3)cn1", "Percent Effect": 11.28}, {"smiles": "Cc1cc(CCC(=O)NCc2ncc[nH]2)ccc1Br", "Percent Effect": 105.6}, {"smiles": "CCOc1ccccc1C(CC(=O)N(C)c1ccccc1)NC(C)=O", "note": "(stereo not drawn)", "Percent Effect": 3.437}, {"smiles": "COc1ccc2c(ccn2CCC(=O)/N=c2\\[nH]nc(C3CCCO3)s2)c1", "note": "(stereo not drawn)", "Percent Effect": 126.4}, {"smiles": "Cc1ccccc1CC1(CO)CCCN(c2ncncc2C(C)C)C1", "note": "(stereo not drawn)", "Percent Effect": 2.064}, {"smiles": "NC(=O)c1nnn(-c2ccc(Cl)cc2)n1", "Percent Effect": 106}, {"smiles": "Cl.c1cnc2[nH]c(C3CCCNC3)c(CN3CCCOCC3)c2c1", "note": "(stereo not drawn)", "Percent Effect": 94}, {"smiles": "Cc1nc(C(=O)N2CCOC(Cc3ccc(F)cc3)C2)co1", "note": "(stereo not drawn)", "Percent Effect": 139}, {"smiles": "CN(C)C(=O)N1CCCn2nc(CNC(=O)CCc3cccs3)cc2C1", "Percent Effect": 2.264}, {"smiles": "CC(C)(C)c1nnc(CNc2cc(F)ccc2OCC2CCCO2)o1", "note": "(stereo not drawn)", "Percent Effect": 0.05226}, {"smiles": "CN(Cc1nc(CC2CC2)no1)CC1COc2ccccc2O1", "note": "(stereo not drawn)", "Percent Effect": -4.512}, {"smiles": "O=C(c1cnccn1)N1CCCC(Cn2cc(C3CC3)nn2)C1", "note": "(stereo not drawn)", "Percent Effect": -22.35}, {"smiles": "O=C(Cc1csc(-c2cccc(Cl)c2)n1)NCc1cccc(C(=O)O)c1", "Percent Effect": 106.6}, {"smiles": "c1cc(CN2CCCC(c3ccnc4nccn34)C2)ccn1", "note": "(stereo not drawn)", "Percent Effect": 150}, {"smiles": "Cn1cc(C2CCCN2C(=O)CCn2ccc3ccccc32)cn1", "note": "(stereo not drawn)", "Percent Effect": 20.59}, {"smiles": "O=C(Cc1ccc2c(c1)OCO2)N1CCCN(c2nccs2)CC1", "Percent Effect": -6.237}, {"smiles": "COCC(C)NS(=O)(=O)c1ccc(Br)cn1", "note": "(stereo not drawn)", "Percent Effect": -13.48}, {"smiles": "CCOCC(=O)Nc1nccn1Cc1ccc(Br)cc1", "Percent Effect": -3.698}, {"smiles": "CO[C@@H]1CC[C@H]2[C@H]1OCCN2C(=O)c1nn(C)c2ccccc12", "Percent Effect": 115.4}, {"smiles": "CNC(=O)C1CCN(Cc2cc3c(cc2O)CCC3)CC1", "Percent Effect": 6.264}, {"smiles": "Cc1ccc(CNC2CCCc3c2cnn3C)s1.Cl", "note": "(stereo not drawn)", "Percent Effect": 1.48}, {"smiles": "CCc1nnc2n1CC(CNc1cnc3ccccc3n1)CC2", "note": "(stereo not drawn)", "Percent Effect": -8.213}, {"smiles": "CCC(=O)N(CC)CCc1nccs1", "Percent Effect": -20.38}, {"smiles": "COCC(=O)NCCc1ccc(Cl)s1", "Percent Effect": -5.141}]}]}
